Several values for one entry are separate records, joined by “and”; a condition that tells them apart may be missing. Equal entries are not always repeated. The whole screen tested about 5,500 compounds, of which about 2,000 (36%) were called active. Roughly 18% stayed inconclusive and do not appear here. This is one part of the list. A number with no mark means an inactive call. No stated cut-off is given here; in the data, active means normalized growth mostly below about 0.91 (no sharp cut-off); inconclusive means no clear call, values can overlap the other calls; inactive means mostly above about 0.92.
Assay: chemical genetic growth profiling, strain panel (AID 1159580);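 further: tested at 20 µM; growth read once vehicle control cultures reached saturation at 30 °C; 1 = growth at the plate median or of vehicle wells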
Details: S. cerevisiae deletion strains, growth OD

Which normalized growth (locus YAL021C, strain ccr4, stronger effect = lower value) does the source give for `COC1=CC(=O)C=C(OC)C1=O` here?
The normalized growth was 1.03.

And the normalized growth (locus YAL026C, strain drs2, stronger effect = lower value)?
The normalized growth was 0.978.

What about the normalized growth (locus YAL030W, strain snc1, stronger effect = lower value) of the same compound?
The normalized growth was 0.991.

What about the normalized growth (locus YBL061C, strain skt5, stronger effect = lower value) of the same compound?
Its normalized growth is 0.998.

And the normalized growth (locus YBR009C, strain hhf1, stronger effect = lower value)?
Its normalized growth is 0.98.

And the normalized growth (locus YBR021W, strain FUR4, stronger effect = lower value)?
Its normalized growth is 1.12.

And the normalized growth (locus YBR023C, strain chs3, stronger effect = lower value)?
Its normalized growth is 0.998.

What about the normalized growth (locus YBR171W, strain sec66, stronger effect = lower value) of the same compound?
The normalized growth was 1.01.

What about the normalized growth (locus YBR229C, strain ROT2, stronger effect = lower value) of the same compound?
Its normalized growth is 0.956.

And the normalized growth (locus YBR231C, strain swc5, stronger effect = lower value)?
The normalized growth was 0.982.

What about the normalized growth (locus YBR279W, strain paf1, stronger effect = lower value) of the same compound?
Its normalized growth is 0.992.

What about the normalized growth (locus YCL011C, strain gbp2, stronger effect = lower value) of the same compound?
Its normalized growth is 1.01.

What about the normalized growth (locus YCL016C, strain dcc1, stronger effect = lower value) of the same compound?
Its normalized growth is 0.997.

And the normalized growth (locus YCL029C, strain bik1, stronger effect = lower value)?
The normalized growth was 0.97.

And the normalized growth (locus YCL061C, strain MRC1, stronger effect = lower value)?
The normalized growth was 1.01.

What about the normalized growth (locus YCL069W, strain vba3, stronger effect = lower value) of the same compound?
Its normalized growth is 1.

What about the normalized growth (locus YCR088W, strain abp1, stronger effect = lower value) of the same compound?
Its normalized growth is 1.

And the normalized growth (locus YDL005C, strain med2, stronger effect = lower value)?
Its normalized growth is 1.02.

And the normalized growth (locus YDL035C, strain GPR1, stronger effect = lower value)?
Its normalized growth is 1.01.

And the normalized growth (locus YDL040C, strain nat1, stronger effect = lower value)?
Its normalized growth is 0.992.

What about the normalized growth (locus YDL074C, strain BRE1, stronger effect = lower value) of the same compound?
Its normalized growth is 1.05.

And the normalized growth (locus YDL101C, strain DUN1, stronger effect = lower value)?
The normalized growth was 0.975.

What about the normalized growth (locus YDL134C, strain PPH21, stronger effect = lower value) of the same compound?
The normalized growth was 0.979.

And the normalized growth (locus YDL185W, strain tfp1, stronger effect = lower value)?
The normalized growth was 0.964.

What about the normalized growth (locus YDL192W, strain arf1, stronger effect = lower value) of the same compound?
The normalized growth was 0.995.

And the normalized growth (locus YDR001C, strain nth1, stronger effect = lower value)?
Its normalized growth is 1.

And the normalized growth (locus YDR069C, strain doa4, stronger effect = lower value)?
Its normalized growth is 1.

What about the normalized growth (locus YDR101C, strain arx1, stronger effect = lower value) of the same compound?
Its normalized growth is 0.984.

And the normalized growth (locus YDR137W, strain rgp1, stronger effect = lower value)?
Its normalized growth is 0.88.

And the normalized growth (locus YDR159W, strain sac3, stronger effect = lower value)?
The normalized growth was 0.794 (active).

What about the normalized growth (locus YDR162C, strain NBP2, stronger effect = lower value) of the same compound?
Its normalized growth is 0.982.

What about the normalized growth (locus YDR195W, strain ref2) of the same compound?
The normalized growth was 1.18 [resistant] (active).

What about the normalized growth (locus YDR297W, strain sur2, stronger effect = lower value) of the same compound?
The normalized growth was 0.978.

And the normalized growth (locus YDR318W, strain mcm21, stronger effect = lower value)?
The normalized growth was 0.998.

And the normalized growth (locus YDR334W, strain swr1, stronger effect = lower value)?
Its normalized growth is 1.01.

And the normalized growth (locus YDR335W, strain msn5, stronger effect = lower value)?
The normalized growth was 1.01.

What about the normalized growth (locus YDR388W, stronger effect = lower value) of the same compound?
Its normalized growth is 0.983.

What about the normalized growth (locus YDR392W, strain spt3, stronger effect = lower value) of the same compound?
The normalized growth was 0.879.

What about the normalized growth (locus YDR502C, strain sam2, stronger effect = lower value) of the same compound?
The normalized growth was 0.988.

What about the normalized growth (locus YEL003W, strain gim4, stronger effect = lower value) of the same compound?
Its normalized growth is 0.992.

And the normalized growth (locus YEL037C, strain rad23, stronger effect = lower value)?
The normalized growth was 1.01.

What about the normalized growth (locus YEL061C, strain CIN8 (second series), stronger effect = lower value) of the same compound?
Its normalized growth is 1.

What about the normalized growth (locus YEL061C, strain CIN8, stronger effect = lower value) of the same compound?
The normalized growth was 0.988.

What about the normalized growth (locus YER015W, strain faa2, stronger effect = lower value) of the same compound?
Its normalized growth is 0.997.

What about the normalized growth (locus YER016W, strain bim1, stronger effect = lower value) of the same compound?
The normalized growth was 0.97.

What about the normalized growth (locus YER110C, stronger effect = lower value) of the same compound?
Its normalized growth is 0.97.

And the normalized growth (locus YER111C, strain swi4, stronger effect = lower value)?
Its normalized growth is 1.01.

And the normalized growth (locus YER155C, strain BEM2 (second series), stronger effect = lower value)?
The normalized growth was 1.02.

What about the normalized growth (locus YER155C, strain BEM2, stronger effect = lower value) of the same compound?
Its normalized growth is 1.

What about the normalized growth (locus YER167W, strain BCK2, stronger effect = lower value) of the same compound?
The normalized growth was 1.

What about the normalized growth (locus YFR010W, strain ubp6, stronger effect = lower value) of the same compound?
The normalized growth was 1.

And the normalized growth (locus YGL078C, strain dbp3, stronger effect = lower value)?
Its normalized growth is 0.99.

And the normalized growth (locus YGL086W, strain mad1, stronger effect = lower value)?
Its normalized growth is 0.983.

And the normalized growth (locus YGL167C, strain pmr1, stronger effect = lower value)?
The normalized growth was 0.987.

What about the normalized growth (locus YGL173C, strain kem1, stronger effect = lower value) of the same compound?
Its normalized growth is 1.01.

What about the normalized growth (locus YGL227W, strain vid30, stronger effect = lower value) of the same compound?
Its normalized growth is 0.998.

And the normalized growth (locus YGL240W, strain doc1, stronger effect = lower value)?
The normalized growth was 0.914.

And the normalized growth (locus YGL248W, strain PDE1, stronger effect = lower value)?
The normalized growth was 0.996.

And the normalized growth (locus YGL253W, strain hxk2, stronger effect = lower value)?
The normalized growth was 1.01.

And the normalized growth (locus YGR135W, strain pre9, stronger effect = lower value)?
Its normalized growth is 1.

And the normalized growth (locus YGR252W, strain gcn5, stronger effect = lower value)?
Its normalized growth is 1.16.

And the normalized growth (locus YHR013C, strain ard1, stronger effect = lower value)?
Its normalized growth is 1.04.

And the normalized growth (locus YHR027C, strain rpn1, stronger effect = lower value)?
The normalized growth was 0.995.

And the normalized growth (locus YHR030C, strain SLT2, stronger effect = lower value)?
The normalized growth was 0.994 and 1.02.

And the normalized growth (locus YHR079C, strain IRE1 (second series), stronger effect = lower value)?
Its normalized growth is 0.984.

And the normalized growth (locus YHR079C, strain IRE1, stronger effect = lower value)?
The normalized growth was 1.01.

What about the normalized growth (locus YHR094C, strain hxt1, stronger effect = lower value) of the same compound?
Its normalized growth is 0.976.

And the normalized growth (locus YHR129C, strain ARP1, stronger effect = lower value)?
Its normalized growth is 0.997.

What about the normalized growth (locus YHR142W, strain chs7, stronger effect = lower value) of the same compound?
The normalized growth was 1.01.

And the normalized growth (locus YHR200W, strain rpn10, stronger effect = lower value)?
Its normalized growth is 1.01.

What about the normalized growth (locus YIL066C, strain RNR3, stronger effect = lower value) of the same compound?
Its normalized growth is 0.988.

What about the normalized growth (locus YIL073C, strain SPO22, stronger effect = lower value) of the same compound?
Its normalized growth is 0.975.

What about the normalized growth (locus YIL125W, strain kgd1, stronger effect = lower value) of the same compound?
The normalized growth was 0.995.

And the normalized growth (locus YIR030C, strain dcg1, stronger effect = lower value)?
Its normalized growth is 0.989.

What about the normalized growth (locus YJL092W, strain hpr5, stronger effect = lower value) of the same compound?
The normalized growth was 1.

And the normalized growth (locus YJL095W, strain BCK1 (second series), stronger effect = lower value)?
Its normalized growth is 0.996.

What about the normalized growth (locus YJL095W, strain BCK1, stronger effect = lower value) of the same compound?
Its normalized growth is 0.982 and 1.03.

What about the normalized growth (locus YJL115W, strain asf1, stronger effect = lower value) of the same compound?
Its normalized growth is 1.01.

What about the normalized growth (locus YJL129C, strain trk1, stronger effect = lower value) of the same compound?
The normalized growth was 1.01.

What about the normalized growth (locus YJL134W, strain LCB3, stronger effect = lower value) of the same compound?
Its normalized growth is 0.99.

And the normalized growth (locus YJL154C, strain vps35, stronger effect = lower value)?
The normalized growth was 1.01.

What about the normalized growth (locus YJL164C, strain tpk1, stronger effect = lower value) of the same compound?
The normalized growth was 0.999.

And the normalized growth (locus YJL166W, strain qcr8, stronger effect = lower value)?
The normalized growth was 0.99.

And the normalized growth (locus YJL168C, strain set2, stronger effect = lower value)?
The normalized growth was 0.998.

What about the normalized growth (locus YJL187C, strain SWE1 (second series), stronger effect = lower value) of the same compound?
Its normalized growth is 0.987.

What about the normalized growth (locus YJR043C, strain POL32, stronger effect = lower value) of the same compound?
The normalized growth was 1.

And the normalized growth (locus YJR066W, strain TOR1, stronger effect = lower value)?
The normalized growth was 0.941.
